# Results published in the supplement of paper PMC4466140.
# B1: unnamed (peptide)
# chain: NLKKRPPTAPQRKIS
# Target: ScBbc1
# Experiment: SPOT peptide array binding signal intensity (averaged, normalized) (arbitrary units (background-subtracted, floor 0; scale differs between SH3 domains)); higher = stronger binding of the SH3 domain to the peptide
# Description: (§1)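 GST-tagged SH3 domains from S. cerevisiae (Sc), A. gossypii (Ag), C. albicans (Ca) and S. pombe (Sp) were incubated at 10 ug/ml overnight at 4 C on cellulose SPOT membranes carrying 292 synthetic 15-mer peptides mined from the S. cerevisiae proteome (cysteines replaced by serines). Binding was detected with anti-GST antibody, HRP secondary and chemiluminescence, quantified with Genespotter, and reported as normalized spot intensities averaged over biological replicates.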
row,Binder,SPOT peptide array binding signal intensity
1,B1,56.8

# Target: ScBem1-D1
# Experiment: as above
# Description: as §1
row,Binder,SPOT peptide array binding signal intensity
1,B1,8

# Target: ScBzz1-D1
# Experiment: as above
# Description: as §1
row,Binder,SPOT peptide array binding signal intensity
1,B1,258

# Target: ScBzz1-D2
# Experiment: as above
# Description: as §1
row,Binder,SPOT peptide array binding signal intensity
1,B1,34

# Target: ScCyk3
# Experiment: as above
# Description: as §1
row,Binder,SPOT peptide array binding signal intensity
1,B1,13

# Target: ScFus1
# Experiment: as above
# Description: as §1
row,Binder,SPOT peptide array binding signal intensity
1,B1,80

# Target: ScHof1
# Experiment: as above
# Description: as §1
row,Binder,SPOT peptide array binding signal intensity
1,B1,2.75

# Target: ScHse1
# Experiment: as above
# Description: as §1
row,Binder,SPOT peptide array binding signal intensity
1,B1,1640

# Target: ScLsb1
# Experiment: as above
# Description: as §1
row,Binder,SPOT peptide array binding signal intensity
1,B1,32.5

# Target: ScLsb2
# Experiment: as above
# Description: as §1
row,Binder,SPOT peptide array binding signal intensity
1,B1,3.5

# Target: ScLsb3
# Experiment: as above
# Description: as §1
row,Binder,SPOT peptide array binding signal intensity
1,B1,2500

# Target: ScLsb4
# Experiment: as above
# Description: as §1
row,Binder,SPOT peptide array binding signal intensity
1,B1,100

# Target: ScMyo3
# Experiment: as above
# Description: as §1
row,Binder,SPOT peptide array binding signal intensity
1,B1,9.5

# Target: ScMyo5
# Experiment: as above
# Description: as §1
row,Binder,SPOT peptide array binding signal intensity
1,B1,6.5

# Target: ScNbp2
# Experiment: as above
# Description: as §1
row,Binder,SPOT peptide array binding signal intensity
1,B1,578

# Target: ScPex13
# Experiment: as above
# Description: as §1
row,Binder,SPOT peptide array binding signal intensity
1,B1,1.75

# Target: ScRvs167
# Experiment: as above
# Description: as §1
row,Binder,SPOT peptide array binding signal intensity
1,B1,708

# Target: ScSho1
# Experiment: as above
# Description: as §1
row,Binder,SPOT peptide array binding signal intensity
1,B1,367

# Target: ScSla1-D1-D2
# Experiment: as above
# Description: as §1
row,Binder,SPOT peptide array binding signal intensity
1,B1,1690

# Target: ScSla1-D3
# Experiment: as above
# Description: as §1
row,Binder,SPOT peptide array binding signal intensity
1,B1,8.25

# Target: SpAbp1-D1
# Experiment: as above
# Description: as §1
row,Binder,SPOT peptide array binding signal intensity
1,B1,2030

# Target: SpBbc1
# Experiment: as above
# Description: as §1
row,Binder,SPOT peptide array binding signal intensity
1,B1,11

# Target: SpBzz1-D1
# Experiment: as above
# Description: as §1
row,Binder,SPOT peptide array binding signal intensity
1,B1,641

# Target: SpBzz1-D2
# Experiment: as above
# Description: as §1
row,Binder,SPOT peptide array binding signal intensity
1,B1,8.5

# Target: SpCyk3
# Experiment: as above
# Description: as §1
row,Binder,SPOT peptide array binding signal intensity
1,B1,≤ 0

# Target: SpHof1
# Experiment: as above
# Description: as §1
row,Binder,SPOT peptide array binding signal intensity
1,B1,192

# Target: SpHof1-2
# Experiment: as above
# Description: as §1
row,Binder,SPOT peptide array binding signal intensity
1,B1,12.8

# Target: SpHof1-3
# Experiment: as above
# Description: as §1
row,Binder,SPOT peptide array binding signal intensity
1,B1,77.2

# Target: SpHse1
# Experiment: as above
# Description: as §1
row,Binder,SPOT peptide array binding signal intensity
1,B1,1160

# Target: SpLsb1
# Experiment: as above
# Description: as §1
row,Binder,SPOT peptide array binding signal intensity
1,B1,9

# Target: SpLsb4
# Experiment: as above
# Description: as §1
row,Binder,SPOT peptide array binding signal intensity
1,B1,2350

# Target: SpMyo1
# Experiment: as above
# Description: as §1
row,Binder,SPOT peptide array binding signal intensity
1,B1,10.2

# Target: SpNbp2
# Experiment: as above
# Description: as §1
row,Binder,SPOT peptide array binding signal intensity
1,B1,303

# Target: SpPex13
# Experiment: as above
# Description: as §1
row,Binder,SPOT peptide array binding signal intensity
1,B1,6

# Target: SpRvs167
# Experiment: as above
# Description: as §1
row,Binder,SPOT peptide array binding signal intensity
1,B1,539

# Target: SpSla1-D1-D2
# Experiment: as above
# Description: as §1
row,Binder,SPOT peptide array binding signal intensity
1,B1,13

# Target: SpSla1-D3
# Experiment: as above
# Description: as §1
row,Binder,SPOT peptide array binding signal intensity
1,B1,6
